Results taken from PubChem BioAssay (NCI).
Several values for one entry are separate records, joined by “and”; a condition that tells them apart may be missing. Equal entries are not always repeated. This is part of a sample that, as a whole, favours compounds with a hit. Of some 83,000 tested, about 20% had one in any assay.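 96-well plates, one dose, 48 hours. Percent growth reported; active if below 10.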 A number with no mark means an inactive call. Activity calls are given as the source filed them.

system: MDA-MB-468 breast; assay: NCI-60 one-dose screen, 48 h (100 = growth as untreated, 0 = no growth, -100 = all killed); conditions: 10 µM unless noted

Row | SMILES | growth
1 | CC1=C(CCCOC(=O)[C@H](N)CC(C)C)C2=C(C)C3(CC3)[C@@](C)(O)C(=O)C2=C1 | -61.5% (active)
2 | CC(=O)O[C@H]1C[C@@H]2OC3C=C(C)CCC3(C)[C@@]1(C)[C@@]21CO1 (stereo not given in full) | -26.7% (active) and -40.4% (active)
3 | CN(C)C(=O)Oc1ccc(Br)cc1 | 98.6%
4 | O=[N+]([O-])c1ccc2scc3c4ccccc4nc-3c2c1 | -84.5% (active)
5 | CCC[CH2][Sn]([CH2]CCC)([CH2]CCC)[O]C(=O)CC | -88% (active)
6 | ClCCN(CCCl)c1ccc(/C=N\N=C\c2ccc(N(CCCl)CCCl)cc2)cc1 | 50%
7 | N#CC1=C(N)Oc2cc3c(cc2C1c1cccs1)OCO3 (stereo not given) | 6.33% (active)
8 | COc1cc(/C=C/[N+](=O)[O-])cc(OC)c1 | -61.2% (active)
9 | CCC1(C(C)C)C(=O)NC(=S)NC1=O | 89.9%
10 | O=C1C(=O)c2ccccc2-c2ccccc21 | -85.6% (active)
11 | Cc1cc(NC(=O)CCc2ccc(N3C(N)=NC(N)=NC3(C)C)cc2)ccc1S(=O)(=O)F | 32.4%
12 | COCC1OC2OC3C(COC)OC(OC4C(COC)OC(OC5C(COC)OC(OC6C(COC)OC(OC7C(COC)OC(OC8C(COC)OC(OC1C(O)C2O)C(O)C8O)C(O)C7O)C(O)C6O)C(O)C5O)C(O)C4O)C(O)C3O (stereo not given) (tested in a mixture with another compound) | 105%
13 | NC(N)=NC(N)=Nc1ccc(Cl)cc1 | 111%
14 | O=[N+]([O-])c1cc(Br)c(O)c(Br)c1 | 99.4%
15 | [Br][Pb]([c]1ccccc1)([c]1ccccc1)[c]1ccccc1 | -88.2% (active)
16 | Nc1c(Br)cc([N+](=O)[O-])cc1[N+](=O)[O-] | 95.5%
17 | c1ccc(Nc2nc(-c3ccccc3)c[se]2)cc1 | 49.8%
18 | CC1([N+](=O)[O-])COP(=O)(Nc2ccc(F)cc2)OC1 (stereo not given) | 110%
19 | COc1ccc(C2=CC(c3ccc(OC)c(OC)c3)c3c(c4ccccc4oc3=O)O2)cc1OC (stereo not given) | -8.37% (active)
20 | C#Cc1ccc2c(c1)C(c1ccccc1F)=NCC(=O)N2C | 26%

Row | SMILES | growth
21 | O=C(N/N=C\c1ccc(N(CCCl)CCCl)cc1Cl)c1cccnc1 | -69.6% (active)
22 | Cc1cc(C)cc(Nc2nc3c(s2)CC[C@@]2(C)C3=CC[C@@H]3[C@@H]2CC[C@]2(C)C(=O)CC[C@@H]32)c1 | 57.9%
23 | O=S(=O)(F)c1ncnc2nc[nH]c12 | 96.1%
24 | O=NNc1ccccn1 | 78.5%
25 | COC(=O)[C@H](Cc1c[nH]c2ccccc12)NC(=O)[C@@H](OC)[C@@H]1Cc2cc3cc(OC4CC(OC5CC(O)C(O)C(C)O5)C(O)C(C)O4)c(C)c(O)c3c(O)c2C(=O)[C@H]1OC1CC(OC2CC(OC3CC(C)(O)C(O)C(C)O3)C(O)C(C)O2)C(O)C(C)O1 (stereo not given in full) | -48.8% (active)
26 | CC1(C)N=C(N)N=C(N)N1c1ccc(CNC(=O)Nc2ccc(S(=O)(=O)F)c(Cl)c2)c(Cl)c1 | 30.2%
27 | Nc1ccc(OCCNS(=O)(=O)c2cccc(S(=O)(=O)F)c2)c(Cl)c1 | 94.6%
28 | CN1CCC2(CC1)C(C#N)C(=O)NC(=O)C2C#N (stereo not given) | 102%
29 | CCN1C(=O)C(=C/C=C/c2ccccc2)C(=O)N(CC)C1=O | 93.1%
30 | CC[C@H](C)[C@H](NC(=O)[C@H]1CCCCN1C)C(=O)N(C)[C@H](C[C@@H](OC(C)=O)c1nc(C(=O)NC23CC(C(=O)OC)(C2)C3)cs1)C(C)C | 4.52% (active)
31 | CC(N)Cc1ccc(O)cc1 (stereo not given) | 107%
32 | Nc1c(F)cc(-c2nc3cc(F)ccc3[se]2)cc1Br | -35.4% (active)
33 | CC1CN1CCCCN1CC1C (stereo not given) | 101%
34 | ClCCN(CCCl)c1ccc(OCc2ccccc2)cc1 | 58.3%
35 | O=C1OCC2=C1C(c1ccccc1)c1cc3c(cc1N2)OCO3 (stereo not given) | -9.05% (active)
36 | OCCNC1CCCCC1 | 109%
37 | CC(C)=CCC/C(C)=C/C=N\N=C(/N)N[N+](=O)[O-] | 103%
38 | CC(C)C1c2ccc(O)cc2Oc2nc(N)c(C#N)c(N)c21 (stereo not given) | 90%
39 | CCOC(=S)S[C@H]1C[C@@H]2[C@H](CC[C@]3(C)C(=O)CC[C@@H]23)[C@@]2(C)CCC(=O)C=C12 | 101%
40 | Oc1c(I)cc(I)cc1I | 102%
